Screens as filed in PubChem.
Only a selection was taken, and hits are over-represented in it overall.
ST2 IL33 inh = IL1RL1 inhibition. Q01638. inhibition, % for hits at 17 µM. AID 1259354. 2.3% of 78,000 active. AlphaLISA ST2-Fc/biotin-IL-33 interaction, 1 h; in the data active means inhibition above about 30%
Target sequence (Q01638 whole entry, looked up): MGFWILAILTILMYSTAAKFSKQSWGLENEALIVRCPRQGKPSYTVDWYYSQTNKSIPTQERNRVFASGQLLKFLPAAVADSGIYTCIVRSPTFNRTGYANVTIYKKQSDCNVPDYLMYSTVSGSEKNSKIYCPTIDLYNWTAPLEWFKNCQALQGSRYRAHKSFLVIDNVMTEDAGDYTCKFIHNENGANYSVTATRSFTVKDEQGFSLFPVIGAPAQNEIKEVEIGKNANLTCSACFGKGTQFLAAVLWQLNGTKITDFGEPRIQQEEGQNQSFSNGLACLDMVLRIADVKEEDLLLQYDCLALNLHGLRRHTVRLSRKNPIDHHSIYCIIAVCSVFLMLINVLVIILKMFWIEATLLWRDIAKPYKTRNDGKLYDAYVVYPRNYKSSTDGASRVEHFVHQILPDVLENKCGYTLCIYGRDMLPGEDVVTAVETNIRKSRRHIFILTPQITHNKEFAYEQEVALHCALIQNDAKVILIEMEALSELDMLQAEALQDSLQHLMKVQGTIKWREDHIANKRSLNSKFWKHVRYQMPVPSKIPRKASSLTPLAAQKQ
Starred values were filed as active, the others as inactive; i = inactive; ! = not active in a repeat.

SMILES	ST2 IL33 inh
CCSc1nc2c(cc1C#N)CCCC2	i
COc1ccc(C(=O)Nc2ccc(Cl)cn2)cc1Br	i
O=C(O)c1cc(-c2ccc(Br)cc2)nc2ccc(Cl)cc12	i
O=c1oc(-c2ccccc2[N+](=O)[O-])nc2ccc(I)cc12	i
Cc1cc(NC(=O)c2noc3c2CC(C)CC3)no1 (stereo not drawn)	i
Cc1c(Cl)c([N+](=O)[O-])nn1CCCC(=O)Nc1ccc(F)cc1F	i
CCOc1cc(C(=O)NCCc2ccc(OC)c(OC)c2)cc(OCC)c1OCC	i
O=C(CS(=O)(=O)c1cccc2nsnc12)Nc1ccccc1Br	i
N/C(=N/OC(=O)Oc1ccccc1)c1ccccn1	i
O=C(Nc1cccc(Cl)c1)N1CCN(C(=O)Nc2cccc(Cl)c2)CC1	i
Cc1nc2ccccc2c(=O)n1CC(=O)NCc1ccccc1	i
O=C1CC(COCc2ccccc2)c2cnn(Cc3cccc(F)c3)c2N1 (stereo not drawn)	i
COc1cccc(/C=C2/SC(=Nc3ccccc3)NC2=O)c1OC	i
COc1ccc2nc(N3CCC(C(=O)NC4CCCCC4)CC3)sc2c1	i
COc1cc(NC(=O)CCC2CCCN(C(=O)CSC)C2)cc(OC)c1 (stereo not drawn)	i
Cc1cc(Nc2ccc(O)cc2)n2c(nc3ccccc32)c1C#N	33.0%*
O=C(Cn1cnc2c(cnn2-c2ccccc2)c1=O)Nc1ccc(Cl)c(Cl)c1	i
COc1ccc(S(=O)(=O)N=C2C=C(C(C)C)C(=O)C=C2C)cc1	i
O=S(=O)(c1ccc(C2=CSC3=NCCN23)cc1)N1CCOCC1	i
O=C(N[C@H]1CO[C@H]2[C@@H]1OC[C@H]2O)c1ccco1	i
O=[N+]([O-])c1ccc(-c2nc(NCc3cccnc3)c3ccccc3n2)cc1	96.0%*!
O=C(O)C[C@@H]1CCN(C(=O)Nc2ccccc2)C[C@@H]1CCN1CCN(c2ccc(F)cc2)CC1	69.0%*
CC(C)N(Cc1ccccc1)C(=O)c1ccc([N+](=O)[O-])cc1	i
COc1ccc(N2C(=O)C3C(c4ccc(F)cc4)OC4(C(=O)c5ccccc5C4=O)C3C2=O)cc1 (stereo not drawn)	i
CC(=O)c1ccc(NC(=O)c2ccc(-c3ccccc3)cc2)cc1	30.0%*
SMILES	ST2 IL33 inh
CC(=O)c1cc(C#N)c(SCC(=O)OC(C)(C)C)nc1C	i
COc1ccc(CC(=O)Nc2ccc(Cl)cc2C(=O)O)cc1	i
O=C(Nc1c(C(=O)Nc2cccc(F)c2)oc2ccccc12)c1ccco1	i
Cc1cc(N(C)C)nc(Nc2ccc(NC(=O)c3ccccc3C)cc2)n1	31.0%*
CCCCOC(=O)Nc1ccccc1C(=O)N1CCCCC1	i
Cc1ccn(CC(=O)N2CCCC(Nc3ccc(F)c(F)c3)C2)n1 (stereo not drawn)	i
Cc1nn(C(=O)c2ccc([N+](=O)[O-])cc2)c(C)c1Sc1ccccc1	42.0%*
COc1ccc(NC(=O)c2ccc([N+](=O)[O-])cc2)c(OC)c1	i
COc1ccc(Cl)cc1S(=O)(=O)N1CCN(C23CC4CC(CC(C4)C2)C3)CC1	i
COc1ccc(OCc2nc3ccccc3[nH]2)cc1	i
Clc1ncnc2c1oc1ccc(Br)cc12	i
CC/C=C\CC(O)C(O)CCC(O)CCCCCCCC(=O)O (stereo not drawn)	i
COc1ccc(S(=O)(=O)Nc2ccc(-c3csc(C)n3)cc2)cc1	i
COc1cc(OC)cc(-c2ccc(OC)nn2)c1	i
Cc1ccc(N(CC(=O)O)S(C)(=O)=O)cc1C	i
COCCCNC(=O)c1cc2cc3cc(OC)ccc3nc2s1	i
COc1ccc(C=Nc2sc3c(c2C#N)CCC(C)C3)cc1OC (stereo not drawn)	39.0%*
Cc1nc(-c2ccc(NC(=O)c3cc4cc(Br)ccc4oc3=O)cc2)cs1	i
CCOC(=O)Cn1c(CN2CCN(c3ccc(OC)cc3)CC2)nc2c1c(=O)[nH]c(=O)n2C	i
O=[N+]([O-])c1ccc(N2CCN(Cc3ccoc3)CC2)cc1	i
CC1=C(C(=O)Nc2ccc(C)cc2C)C(c2cccc([N+](=O)[O-])c2)n2ncnc2N1 (stereo not drawn)	i
Cc1ccc(-c2[nH]c3ccccc3c2C(C[N+](=O)[O-])c2ccco2)cc1 (stereo not drawn)	i
Cc1cc(C)c(NC(=O)CN2CCN(Cc3ccccc3F)S2(=O)=O)c(C)c1	i
COc1cccc(NC(=O)c2ccccc2-c2ccccc2C(=O)O)c1	i
COc1ccc(NC(=O)CN2C(=O)C(=O)c3ccccc32)c(OC)c1	i
SMILES	ST2 IL33 inh
C=C1c2cc(OCC)ccc2NC(=O)N1c1ccccc1	i
Cc1ccc(C=Nc2ccc(Br)cc2)cc1	i
COc1ccc2c(c1)C1=NN(C(C)=O)C(c3ccc([N+](=O)[O-])cc3)C1CC2 (stereo not drawn)	i
CC(=O)NS(=O)(=O)c1ccc(NC(=O)COc2ccccc2C)cc1	i
CC1CCC(C(=O)NC(C(=O)N2CCc3ccccc3C2)C(C)C)CC1 (stereo not drawn)	i
CCC(=O)N[C@@H]1c2ccccc2C2(CCN(C(=O)c3ccc(C#CC(C)(C)O)cc3)CC2)[C@H]1OC	i
Cc1ccc(-c2cc3c(nn2)-c2ccccc2C3=O)cc1	34.0%*
O=c1[nH]c2ccc(S(=O)(=O)N3CCN(c4ccccn4)CC3)cc2s1	i
O=[N+]([O-])c1cccc(Nc2ccccc2)c1	33.0%*
CC(=O)Nc1ccc(/C=C2/OC(=O)c3c2cc(C)[nH]c3=O)cc1	46.0%*
Cc1ccc(C)n1-c1ccc(C(=O)O)c(C(=O)O)c1	88.0%*
CCOC(=O)c1ccc(NS(=O)(=O)c2ccc3c(c2)CCC(=O)N3)cc1	i
COc1ccc(NCc2ccc([N+](=O)[O-])s2)cc1OC	45.0%*
S=C(S)OC1C[C@H]2C[C@@H]1[C@H]1CCC[C@@H]21 (stereo partly drawn)	i
CCc1ccc(N2N=C(C)/C(=C/c3ccc(N(C)C)cc3)C2=O)cc1	42.0%*
Cc1cnc(N2CCC(O)(c3ccccc3)CC2)nc1N(C)C	35.0%*
CCCOc1ccccc1C1CC(=O)C2=C(C1)Nc1ccccc1NC2c1ccc(OC)cc1 (stereo not drawn)	i
CCOC(=O)c1c(NC(=O)c2cc(C)on2)sc(C(C)=O)c1C	i
CC(=O)n1cc(/C=C2/N=C(c3ccccc3)OC2=O)c2ccccc21	61.0%*
COc1ccccc1S(=O)(=O)Cc1ccc(C(=O)NCCN2CCCC2)o1	i
c1ccc(CN2CCN(C3CCCCCC3)CC2)cc1	i
COc1ccc(C2=C/C(=C3/c4ccccc4-c4ncccc43)C(=O)O2)c(OC)c1	31.0%*
COc1cc(/C=C2/OC(=O)c3c2cc(C)[nH]c3=O)ccc1O	i
Cc1ccc(Cl)cc1NC(=O)c1ccc([N+](=O)[O-])c(C)c1	i
COC(=O)C1=NN(C(=O)c2ccccc2)C(C)(O)C1 (stereo not drawn)	i
SMILES	ST2 IL33 inh
CC(C)C[C@H](N)CSSC[C@@H](N)CC(C)C	i
Cn1c(=O)c2c(nc(N3CCOCC3)n2CCSc2nc3ccccc3s2)n(C)c1=O	i
O=C(O)c1ccc(S(=O)(=O)Nc2ccccc2C(=O)O)cc1	i
CC(C)CN(Cc1cnn(C)c1)Cc1cccc2nonc12	i
CCN1CCN(Cc2ccc(N(CC)CC)cc2)CC1	58.0%*
CCN(CC)C(=O)c1sc2ncnc(N3CCN(c4ccccn4)CC3)c2c1C	i
Cc1nc2c(C(=O)NCCc3ccccc3)c[nH]n2c(=O)c1Cc1ccc(F)cc1Cl	i
COc1ccc(NC(=O)N[C@H]2CO[C@H]3[C@@H]2OC[C@H]3OC(=O)Nc2ccc(Oc3ccccc3)cc2)cc1	i
